The whole screen tested about 190,000 compounds, of which about 3,500 (1.8%) were called active.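 How the source made its calls: active means inhibition above a set limit, 3 SD over mean compound inhibition (cut at about 8.4% in these data); inactive means the rest.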 Shown is part of a subset that was picked to be rich in actives.

Our source for the inhibition values is PubChem BioAssay AID868 (SRMLSC, 2007).

The nature of this assay: RAM signaling blockers in budding yeast – dse1pr::URA3 reporter, 5-FOA selection, primary screen (AID 868).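 Further: 0% = DMSO-only wells with no growth and 100% = 10 µM 1-NA-PP1 full growth; inhibition rescues growth on 5-FOA so higher OD means more RAM inhibition.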 The note with it: S. cerevisiae dse1pr::URA3 reporter, 5-FOA growth OD615, 2 d; at 50 µM; hits give high values; analog-sensitive cbk1-as2 kinase mutant strain.
Regarding `Cc1cccc(C(=O)Nc2ccc3c(c2)C(=O)N(CC(C)C)C3=O)c1`, the inhibition is 3.29% (inactive).

As to `CCOc1ccc(NC(=O)c2ccc(CSc3nnnn3C)cc2)cc1`, the inhibition is 2.05% (inactive).

For `S=c1[nH]nc(/C=C/c2ccccc2)o1`, the inhibition is -1.49% (inactive).

On to `O=C(COC(=O)c1cc2c(s1)CCCC2)NCc1ccccc1Cl`, for which the inhibition is 4.18% (inactive).

As to `O=C(Nc1ccc2c(c1)CCC2)c1ccc(Br)s1`, the inhibition is 1.86% (inactive).

Consider `NC(=O)COc1ccc(NC(=O)c2ccccc2-c2ccccc2)cc1`, for which the inhibition is 0.63% (inactive).

In the case of `Cc1ccc(NC(=O)CN(C)CC(=O)Nc2cccc(F)c2)cc1[N+](=O)[O-]`, the inhibition is 1.7% (inactive).

For `CCCNC(=O)OC[C@H]1O[C@H](CCO/N=C/[C@@H](NS(=O)(=O)c2ccc(C)cc2)[C@H](C)/C=C/CC(=O)OC)C=C[C@@H]1Oc1ccc(OC)cc1`, the inhibition is 14.8% (active).

For the compound `C/C(=N\NC(=O)NC1CCCCC1)c1ccc(OC(F)F)cc1OC(F)F`, the inhibition is 0.62% (inactive).

As to `COC(=O)c1cc2occc2n1Cc1nc(-c2ccccc2C)oc1C`, the inhibition was 10.4% (active).

For `CCOc1cc(C2C(C(=O)OC(C)C)=C(C)NC3=C2C(=O)CCC3)cc([N+](=O)[O-])c1O` (stereo not given), the inhibition was 3.44% (inactive).

On to `CN1C(=O)/C(=C\c2cc(Br)cs2)c2ccccc21`, for which the inhibition was 8.8% (active).

Take `CC(=O)NC1C(Oc2ccc(C=O)cc2)OC(COC(C)=O)C(OC(C)=O)C1OC(C)=O` (stereo not given): the inhibition was 1.12% (inactive).

On to `Cc1ccccc1OC/C(O)=C(\C#N)c1nc2ccccc2[nH]1`, for which the inhibition was 10.3% (active).

Regarding `CC(C)Cc1nn2c(=O)cc(O)nc2s1`, the inhibition was 1.5% (inactive).

Regarding `Cn1c(=O)n(Cc2ccco2)c(=N)c2c3c(sc21)CCCC3`, the inhibition was 1.37% (inactive).

Turning to `CC(C)(C)c1ccc(/C=C/C(=O)NC2CCS(=O)(=O)C2)cc1` (stereo not given), the inhibition was -1.15% (inactive).

On to `Cc1cc(C)c(C#N)c(SCC(=O)NN2CC(=O)N(c3ccccc3F)CC2=O)n1`, for which the inhibition was 1.88% (inactive).

With `O=C(/C=C/c1ccc(Cl)cc1)Nc1ccc(S(=O)(=O)Nc2ncccn2)cc1`, the inhibition was 8.46% (active).

Regarding `CSCc1ccc(C(=O)Nc2cc(C)cc(C)c2)cc1`, the inhibition was 10.7% (active).

In the case of `CCc1nc(Nc2ccc3nccnc3c2)c2oc3ccccc3c2n1`, the inhibition is 12.5% (active).

With `CCn1c(COc2ccc(OC)cc2)nnc1SCC(=O)Nc1cc(OC)ccc1OC`, the inhibition is 0.11% (inactive).

On to `COc1ccc(C(=O)Nc2ccc(S(=O)(=O)Nc3onc(C)c3C)cc2)cc1OC`, for which the inhibition is 2.49% (inactive).

For the compound `CCOC(=O)C1CCCN(C(=O)COc2ccc(N(C)S(=O)(=O)c3ccc(C)cc3)cc2)C1` (stereo not given), the inhibition is -0.86% (inactive).

In the case of `COc1ccc(OCC(=O)Nc2cc(C)c(Cl)cc2OC)c([N+](=O)[O-])c1`, the inhibition was 1.54% (inactive).

As to `COC(=O)c1ccc(CN2CCC(CO)(Cc3ccc(OC)cc3)CC2)cc1`, the inhibition is 1.4% (inactive).

As for `O=C(O)c1n[nH]nc1-c1ccccc1`, the inhibition was 0.27% (inactive).

As for `O=C(Nc1ccccc1)N1CCN(C(=O)Nc2ccccc2)CC1`, the inhibition is 2.76% (inactive).

With `COC(=O)c1ccc(NC(=O)c2ccco2)cc1`, the inhibition is 0.13% (inactive).

Turning to `Cc1cccc(CSc2nnc(C)c(=O)n2N)c1`, the inhibition was 0.13% (inactive).

As to `c1ccc(CSc2nnc(-c3ccco3)c(-c3ccco3)n2)cc1`, the inhibition was 0.53% (inactive).

With `COC(=O)c1ccccc1NC(=O)Cn1nc(C(F)(F)F)c2c1CCC2`, the inhibition is 5.65% (inactive).

On to `COCCN(C(=O)C(C)C)c1nnc(-c2ccc(C(C)(C)C)cc2)s1`, for which the inhibition was 19.7% (active).

On to `O=C1CCC(CCC(=O)N2CCCC(C(=O)c3ccc(Cl)cc3)C2)=NN1` (stereo not given), for which the inhibition was 2.49% (inactive).

With `CCNC(=O)CSc1nc(-c2ccccc2)cs1`, the inhibition was 0.79% (inactive).

`Cc1ccccc1CSCCNC(=O)c1ccc(N(C)S(=O)(=O)c2ccccc2)cc1`: the inhibition was 14.2% (active).

As to `COc1ccc(CCNC(=O)C(=O)NCc2ccccc2C)cc1OC`, the inhibition is 0.77% (inactive).

In the case of `Cc1cc(C)n2nc(C(=O)N(C)C(c3ccccc3)c3ccccc3)nc2n1`, the inhibition is 2.14% (inactive).

Regarding `COC(=O)CCCCCN1C(=O)NC(c2ccc(-c3ccccc3)cc2)C(C(=O)OCc2ccccc2)=C1C` (stereo not given), the inhibition was 15.8% (active).

`CCOc1cc(/C=N/O)ccc1OCc1ccccc1F`: the inhibition was 0.13% (inactive).

As for `C=CCN(CC=C)C(=O)COC(=O)c1n[nH]c2ccccc12`, the inhibition was 2.26% (inactive).

As for `N#Cc1ccc(-c2ccc(Cl)cc2)nc1Oc1ccc(F)cc1`, the inhibition is 3.94% (inactive).

As to `O=C(N/N=C/c1ccc([N+](=O)[O-])cc1)C(=O)N1CCCC1`, the inhibition is 1.52% (inactive).

For the compound `N/C(=N\OC(=O)Cc1ccc([N+](=O)[O-])cc1)c1ccccn1`, the inhibition was 1.23% (inactive).

With `Cc1ccc(S(=O)(=O)N2CCOCC2)cc1C(=O)OC1CCCCC1=O` (stereo not given), the inhibition was 0.38% (inactive).

Regarding `Cc1cc(C)c2c(-n3cccc3)c(NC(=O)OCc3ccccc3)sc2n1`, the inhibition is 5.58% (inactive).

On to `O=C(CSc1ccc([N+](=O)[O-])cn1)Nc1ccc(N2CCOCC2)cc1`, for which the inhibition was 2.94% (inactive).

As to `CCN(C(=O)CSc1nc2ccccc2n1CC)C1CCS(=O)(=O)C1` (stereo not given), the inhibition is 0.65% (inactive).

In the case of `COc1ccc(NC(=O)C2CCCN(S(=O)(=O)c3cccc4cccnc34)C2)cc1` (stereo not given), the inhibition is 9.02% (active).

For the compound `CCN(CC)S(=O)(=O)c1ccc(N(C)Cc2ccc(C(F)(F)F)cc2)nc1`, the inhibition is 11.1% (active).

With `COC(=O)c1cc2nc(-c3ccccc3)cc(C(F)(F)F)n2n1`, the inhibition was 4.75% (inactive).

With `CN(C)C(CNC(=O)Cc1ccc([N+](=O)[O-])cc1)c1ccccc1` (stereo not given), the inhibition is -0.62% (inactive).

`CC(=O)Nc1cccc(Oc2cc(C#N)c(C#N)cc2N2CCOCC2)c1`: the inhibition is 0.91% (inactive).

With `O=C(CCC(=O)OCC(F)(F)C(F)F)NCc1ccccc1`, the inhibition was -0.39% (inactive).

On to `COc1ccc(NC(=O)CN(C)S(=O)(=O)c2ccccc2)cc1OC`, for which the inhibition was 0.34% (inactive).

As for `Cc1ccc(CN2CCN(Cc3ccc4ncccc4c3)CC2CCO)cc1` (stereo not given), the inhibition is 0.13% (inactive).

Take `COc1ccc(-n2cnc3cc(C(=O)NC4CCCC4)ccc32)cc1`: the inhibition is -0.87% (inactive).

Turning to `Cc1cccc(N2C(=O)C3C(c4ccccc4)OC4(C(=O)c5ccccc5C4=O)C3C2=O)c1` (stereo not given), the inhibition was 10.5% (active).

Consider `S=c1[nH]nc(CSCc2ccc(Cl)cc2Cl)n1-c1ccccc1`, for which the inhibition is 4.95% (inactive).

For the compound `CN(c1ccccc1)c1ccc(/C=c2\s/c(=C(/C#N)C(=O)C(C)(C)C)n(Cc3ccco3)c2=O)cc1`, the inhibition is 22.5% (active).
